This experiment in a line: inhibitors of HIV fusion peptide binding, primary screen, biochemical, uHTS, fluorescence dequenching (AID 1986). To be noted: cell-free peptide binding, 30 min, stronger effect = higher value.
[1] abbreviates: measured here: repeat confirmation average inhibition, at 18.6 µM.

What is called inhibition is the relative decrease from the control value, in per cent.

Each structure is given as a SMILES string. “And” between values parts separate entries of the source, which are not always exact repeats. Equal entries are not always repeated. The campaign covered roughly 290,000 compounds. About 890 (0.31%) were called active. Rule as the data show it: active = inhibition mostly above about 52% (no sharp cut-off); inactive = mostly below about 76%. For the sample, actives were picked, then their nearest neighbours and some compounds at random.

In the case of `CC1CCc2c(sc(Nc3nc4c(F)cccc4s3)c2C(N)=O)C1` (configuration not stated), the inhibition (at 20 µM) was 58.8% (active).

For the compound `O=c1c2cn[nH]c2[nH]c(=S)n1-c1ccccc1`, the inhibition (at 20 µM) was 1.4% (inactive).

For `Cc1cccc(Cn2c(=O)c3c(nc4n3CCN4Cc3ccco3)n(C)c2=O)c1`, the inhibition (at 20 µM) was -3% (inactive).

As to `Cc1nc2ccc(S(=O)(=O)Nc3cc(-c4nc5cccnc5s4)ccc3C)cc2s1`, the inhibition (at 20 µM) was 3.9% (inactive).

With `O=S(=O)([N-]c1nc2ccccc2nc1-[n+]1ccc(-c2ccncc2)cc1)c1ccccc1`, the inhibition (at 20 µM) is 83.2% (active).

In the case of `O=C(OCCN1C(=O)c2cccc3c(N4CCOCC4)ccc(c23)C1=O)c1cccc(Cl)c1`, where the note is “at 20 µM”, the inhibition is 151% (inactive).

As to `NC(=O)NCc1cccc(Cl)c1`, for the setting “at 20 µM”, the inhibition was 2.5% (inactive).

On to `COc1ccc2nc(SCC(=O)Nc3nonc3C)[nH]c2c1`, for which the inhibition (at 20 µM) is 0.1% (inactive).

In the case of `O=C1CN(/N=C/c2ccc([N+](=O)[O-])o2)C(=O)N1`, the inhibition (at 20 µM) is 146% (inactive).

Turning to `COCCN1C(=O)/C(=C/c2ccc(N3CCCC3)cc2C)SC1=S`, the inhibition (at 20 µM) was 147% (inactive).

As for `CN(C)n1cnc2ccsc2c1=O`, the inhibition (at 20 µM) was 1.1% (inactive).

With `Cc1csc(NC(=O)/C=C/c2ccc(C)o2)n1`, the inhibition (at 20 µM) was 8.7% (inactive).

Regarding `O=C(O)c1cc(N2CCOCC2)nc2ccccc12`, under “at 20 µM”, the inhibition was 0.2% (inactive).

In the case of `CCCNc1c(F)c(F)c2c(C)c3ccccc3nc2c1F`, the inhibition is 51.8% (active) (at 20 µM) and 159% under setting [1].

Consider `N#Cc1c(N)sc(=S)c2c1CCN(Cc1ccccc1)C2`, for which the inhibition (at 20 µM) is 86.2% (active).

Consider `COC(=O)N=Nc1c(O)n(Cc2ccccc2)c2ccccc12`, for which the inhibition (at 20 µM) was -1.9% (inactive).

On to `Oc1c(Br)cc(/C=N/n2c(-c3ccccc3)n[nH]c2=S)c(Br)c1O`, for which the inhibition (at 20 µM) was 63.4% (active).

Consider `CC(C(=O)N(C)C1CCS(=O)(=O)C1)N1C(=O)/C(=C/c2ccco2)SC1=S` (configuration not stated), for which the inhibition (at 20 µM) is 24.8% (inactive).

`COc1ccc(CCN2CCCn3c2nc2c3c(=O)n(CC(C)C)c(=O)n2C)cc1OC`: where the note is “at 20 µM”, the inhibition is 0.5% (inactive).

In the case of `NC(=O)C1CCN(C(=O)COc2ccc3c4c(c(=O)oc3c2)CCCC4)CC1`, the inhibition (at 20 µM) is -2.1% (inactive).

Take `O=C1/C(=C\c2ccco2)SC(=S)N1c1ccccc1`: the inhibition (at 20 µM) is 41.6% (inactive).

On to `COc1ccc(C2/C(=C(/O)c3ccc(F)cc3)C(=O)C(=O)N2c2ccccn2)cc1OC` (configuration not stated), for which the inhibition (at 20 µM) was 0.2% (inactive).

For the compound `O=c1[nH]c2c(cc1CNCCN1CCOCC1)c(-c1cccc(F)c1)nn2-c1ccccc1`, under “at 20 µM”, the inhibition was -1.4% (inactive).

With `COc1ccc(N=C2NC(=O)/C(=C\c3ccco3)S2)cc1`, the inhibition (at 20 µM) was 42% (inactive).

As to `O=C(CN1C(=O)NC2(CCCC2)C1=O)Nc1cccc(Cl)c1Cl`, the inhibition (at 20 µM) is 0.8% (inactive).

Consider `O=C(Cc1ccc(Cl)cc1)NCC(=O)N1CCN(c2ccccc2)CC1`, for which, under “at 20 µM”, the inhibition is 0.4% (inactive).

For the compound `N#Cc1c(-c2cccc(Br)c2)cc(-c2ccco2)[nH]c1=O`, under “at 20 µM”, the inhibition is 81.5% (active).

For the compound `CCN(CC)S(=O)(=O)c1ccc(C(=O)OCCN2C(=O)c3cccc4c(N5CCOCC5)ccc(c34)C2=O)cc1`, the inhibition (at 20 µM) is 150% (inactive).

On to `CCS(=O)(=O)Nc1cccc(C2=NN(S(C)(=O)=O)C(c3cccs3)C2)c1` (configuration not stated), for which, for the setting “at 20 µM”, the inhibition was 0.5% (inactive).

On to `CSc1cccc(NC(=O)c2nnn(Cc3ccccc3)c2N)c1`, for which the inhibition (at 20 µM) was -1.1% (inactive).

As to `CN(C)c1nc(N)c([N+](=O)[O-])c(NCc2ccccc2)n1`, the inhibition (at 20 µM) is -1.3% (inactive).

As for `Cc1cc2ncc(C(N)=O)cn2n1`, under “at 20 µM”, the inhibition is -1.8% (inactive).

As to `Nc1c(C(=O)Nc2ccccc2)sc2nc3c(c(-c4ccco4)c12)CCC3`, for the setting “at 20 µM”, the inhibition was -1.5% (inactive).

As to `O=C(O)CCCCC1SCC2NC(=O)NC21` (configuration not stated), for the setting “at 20 µM”, the inhibition is 0.9% (inactive) and -0.7% (inactive).

For `Cc1ccc(CNc2ccc3c(c2)OCO3)c(C)c1`, where the note is “at 20 µM”, the inhibition was 52.3% (active).

As for `O=C(CN1C(=O)/C(=C/c2ccco2)SC1=S)Nc1ccc(O)c(C(=O)O)c1`, the inhibition (at 20 µM) was 58.3% (active).

Take `CCOC(=O)C(=Cc1ccc(-c2ccsc2C(=O)OC)o1)C(=O)OCC`: the inhibition (at 20 µM) is 2.2% (inactive).

With `CC(=O)N1C(=O)/C(=C2\SC(=S)N(NS(=O)(=O)c3ccc(C)cc3)C2=O)c2ccccc21`, the inhibition was 55.6% (inactive) (at 20 µM) and -0.3% under setting [1].

For `COc1cc(/C=C(\C#N)c2nc(-c3cc4ccccc4oc3=O)cs2)ccc1O`, the inhibition (at 20 µM) was 31.9% (inactive).

On to `COc1ccc(Cc2noc(-c3ccccc3)n2)cc1OC`, for which the inhibition (at 20 µM) is 61.8% (active).

`O=C(CN1CCN(c2ccccc2)CC1)N1CCc2[nH]c3ccccc3c2C1`: where the note is “at 20 µM”, the inhibition is 2% (inactive).

On to `O=C(CCl)Nc1cc(S(=O)(=O)N2CCOCC2)ccc1N1CCOCC1`, for which the inhibition (at 20 µM) was 1% (inactive).

As for `COc1ccc(/C=C/C(=O)NC(=S)Nc2ccccc2)cc1OC`, the inhibition (at 20 µM) is 1.5% (inactive).

As for `O=C(CCN1C(=O)c2ccc([N+](=O)[O-])cc2C1=O)Nc1nccs1`, where the note is “at 20 µM”, the inhibition was -0.3% (inactive).

Take `O=C(O)Cc1cc(I)c(Oc2ccc(O)c(I)c2)c(I)c1`: the inhibition is, setting by setting: (at 20 µM) 68.9% (inactive); under setting [1], 33.9%.

On to `COc1ccc(CC(=O)N(C)CC(=O)Nc2ccccc2SC)cc1`, for which the inhibition (at 20 µM) was 3.4% (inactive).

With `Cc1ccn2c(Nc3ccccc3)c(-c3ccccn3)nc2c1`, the inhibition (at 20 µM) was -2.6% (inactive).

In the case of `COc1ccc(/C=C/C(=O)NC(=S)Nc2cc3oc4ccccc4c3cc2OC)cc1`, the inhibition (at 20 µM) was 1.6% (inactive).

Turning to `COc1ccc(NC(=O)/C(C#N)=C\c2ccc(N3CCOCC3)o2)cc1`, the inhibition (at 20 µM) was 149% (inactive).
